Reference: PubChem BioAssay (Tox21)
Several values for one entry are separate records, joined by “and”; a condition that tells them apart may be missing. Identical values can stand only once. Records with an inconclusive call do not appear. Activity calls are given as the source filed them. Calls follow the shape of the dose curve; as a rule, active = well fitted curve in the direction sought with a large enough effect in the repeat runs; inconclusive = weak or mixed curves; inactive = no such curve, though single readings can be large; an effect the other way counts as inactive or inconclusive.

Key:
[1] = A CellTox Green Cytotoxicity Assay to monitor cytotoxicity in HepG2 cells - 0 hour (AID 1224882); also: nearly all actives have a fitted effect of over 35% in size
How it was run: (§1)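 HepG2 cells were seeded together with the CellTox Green dye at 600 cells/well, left 5 h at 37 C/5% CO2, then given compounds in DMSO. Fluorescence from dye bound to dead-cell DNA was read repeatedly over 40 h of treatment at 37 C.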

[2] = A CellTox Green Cytotoxicity Assay to monitor cytotoxicity in HepG2 cells - 32 hour (AID 1224883); also: nearly all actives have a fitted effect of over 50% in size; also: potency is read from the fitted curve at half-maximal effect
How it was run: as §1

[3] = A CellTox Green Cytotoxicity Assay to monitor cytotoxicity in HEK293 cells - 8 hour (AID 1224884); also: nearly all actives have a fitted effect of over 35% in size; also: potency is read from the fitted curve at half-maximal effect
How it was run: (§2)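 HEK293 cells premixed with CellTox Green dye were seeded at 600 cells/well and left 5 h at 37 C/5% CO2 before pin transfer of 23 nL compound in DMSO. Fluorescence from dye bound to dead-cell DNA was read during 40 h treatment.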

[4] = qHTS RealTime-Glo MT Cell Viability Assay in HepG2 cells - 16 hour (AID 1224885); also: nearly all actives have a fitted effect of over 50% in size; also: potency is read from the fitted curve at half-maximal effect
How it was run: (§3)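 Compound treatment began 5 h after plating HepG2 cells (600/well) with NanoLuc luciferase and prosubstrate. Plates stayed at 37 C for 40 h; luminescence was captured at six time points, 0 h through 40 h.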

[5] = qHTS RealTime-Glo MT Cell Viability Assay in HEK293 cells - 24 hour (AID 1224886); also: nearly all actives have a fitted effect of over 50% in size; also: potency is read from the fitted curve at half-maximal effect; as to activity change, negative = cytotoxicity: top concentration of the series differs between compounds
How it was run: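 Quantitative high-throughput screen of the Tox21 10K library in HEK293: cells and RealTime-Glo reagents plated together, compound added at 5 h, luminescence monitored through 40 h at 37 C.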

[6] = A CellTox Green Cytotoxicity Assay to monitor cytotoxicity in HEK293 cells - 16 hour (AID 1224888); also: nearly all actives have a fitted effect of over 35% in size; also: potency is read from the fitted curve at half-maximal effect
How it was run: as §2

[7] = qHTS RealTime-Glo MT Cell Viability Assay in HepG2 cells - 0 hour (AID 1224889); also: nearly all actives have a fitted effect of over 50% in size
How it was run: as §3

[8] = A CellTox Green Cytotoxicity Assay to monitor cytotoxicity in HepG2 cells - 8 hour (AID 1224890); also: nearly all actives have a fitted effect of over 45% in size; also: potency is read from the fitted curve at half-maximal effect
How it was run: as §1

[9] = qHTS RealTime-Glo MT Cell Viability Assay in HEK293 cells - 8 hour (AID 1224887); also: nearly all actives have a fitted effect of over 50% in size; also: potency is read from the fitted curve at half-maximal effect; as to activity change, negative = cytotoxicity: top concentration of the series differs between compounds
How it was run: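 HEK293 cells mixed with RealTime-Glo reagents (NanoLuc plus cell-permeant prosubstrate) at 600 cells/well, preincubated 5 h at 37 C/5% CO2, then given 23 nL compound in DMSO. Nonlytic luminescence from viable cells was read at 0, 8, 16, 24, 32 and 40 h.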
% is scaled to controls: 0 for no effect and ±100 for the full control effect.

CCOC(=O)CC(=O)CCl
active: Potency [5] 43.6 µM
inactive: Potency [1] | Potency [2] | Potency [3] | Potency [4] | Potency [6] | Potency [7] | Potency [8]

CCCN(CC)CC1COC2(CCC(C(C)(C)C)CC2)O1 (stereo unspecified)
inactive: Potency [1] | Potency [2] | Potency [3] | Potency [4] | Potency [5] | Potency [9] | Potency [6] | Potency [7] | Potency [8]

C[C@H]1O[C@@H](O[C@H]2[C@@H](O)C[C@H](O[C@H]3[C@@H](O)C[C@H](O[C@H]4CC[C@@]5(C)[C@H](CC[C@@H]6[C@@H]5CC[C@]5(C)[C@@H](C7=CC(=O)OC7)CC[C@]65O)C4)O[C@@H]3C)O[C@@H]2C)C[C@H](O)[C@@H]1O
active: Potency [5] 34.9 nM and 84.9 nM
inactive: Potency [1] | Potency [2] | Potency [3] | Potency [4] | Potency [9] | Potency [6] | Potency [7] | Potency [8]

O=C(Nc1ccc2[nH]ccc2c1)c1cc2cc(F)ccc2n1Cc1cccc(F)c1
inactive: Potency [1] | Potency [2] | Potency [3] | Potency [5] | Potency [6] | Potency [7] | Potency [8]

N#CCc1ccc(Cl)cc1
inactive: Potency [1] | Potency [2] | Potency [3] | Potency [4] | Potency [5] | Potency [9] | Potency [6] | Potency [7] | Potency [8]

ClC1=C(Cl)[C@]2(Cl)[C@@H]3[C@@H](Cl)[C@H](Cl)C[C@@H]3[C@@]1(Cl)C2(Cl)Cl
inactive: Potency [1] | Potency [2] | Potency [3] | Potency [4] | Potency [5] | Potency [9] | Potency [7] | Potency [8]

CN(CCCC(=O)c1cccnc1)N=O
inactive: Potency [1] | Potency [2] | Potency [3] | Potency [5] | Potency [9] | Potency [6] | Potency [7] | Potency [8]

O=c1oc2ccccc2c(O)c1Cc1c(O)c2ccccc2oc1=O
inactive: Potency [1] | Potency [2] | Potency [3] | Potency [5] | Potency [6] | Potency [8]

C[CH2][Hg][N]1C(=O)C2C(C1=O)C1(Cl)C(Cl)=C(Cl)C2(Cl)C1(Cl)Cl (stereo unspecified)
inactive: cytotoxicity [1] 1.33% [at 15.8 µM] | activity change, negative = cytotoxicity [7] -6.6% [at 15.8 µM]
active: Potency [2] 8.27 µM | Potency [3] 4.65 µM | Potency [4] 6.57 µM | Potency [5] 2.33 µM | Potency [9] 3.69 µM | Potency [6] 4.65 µM | Potency [8] 8.27 µM

CC(=O)[O-].CC(=O)[O-].O.O.[Cd+2]
inactive: Potency [1] | Potency [3] | Potency [6] | Potency [7] | Potency [8]
active: Potency [2] 27.2 µM

CCOCCOC(C)=O
inactive: Potency [1] | Potency [3] | Potency [4] | Potency [5] | Potency [9] | Potency [6] | Potency [7] | Potency [8]

CC(C)(C)C(O)/C(=C\c1ccc(Cl)cc1Cl)n1cncn1 (stereo unspecified)
active: Potency [5] 26.5 µM | Potency [9] 47.1 µM
inactive: Potency [1] | Potency [3] | Potency [6] | Potency [7] | Potency [8]

O=[N+]([O-])c1cc([N+](=O)[O-])c2ccccc2c1
inactive: Potency [1] | Potency [2] | Potency [5] | Potency [9]

CCCCOCN(C(=O)CCl)c1c(CC)cccc1CC
inactive: Potency [1] | Potency [3] | Potency [5] | Potency [6] | Potency [7] | Potency [8]

Oc1ccc(C2(c3ccc(O)cc3)CCCCC2)cc1
inactive: Potency [1] | Potency [4] | Potency [7] | Potency [8]

N#CCCC(Br)(C#N)CBr (stereo unspecified)
active: Potency [4] 38.9 µM | Potency [5] 24.5 µM | Potency [9] 49 µM | Potency [6] 54.9 µM | Potency [8] 54.9 µM
inactive: Potency [1]

O=C(O)COc1nc(Cl)c(Cl)cc1Cl
inactive: Potency [4] | Potency [5]

O=C(CBr)c1ccc(O)cc1
inactive: Potency [1] | Potency [3] | Potency [4] | Potency [6] | Potency [7]

Nc1ccc(Cl)cc1C(=O)c1ccccc1
inactive: Potency [1] | Potency [2] | Potency [4] | Potency [7] | Potency [8]

BrC(Br)C(Br)(Br)Br
inactive: Potency [1] | Potency [3] | Potency [4] | Potency [7] | Potency [8]
active: Potency [5] 24.7 µM

N#C/C=C/C#N
inactive: Potency [1] | Potency [2] | Potency [3] | Potency [6] | Potency [8]

O=[N+]([O-])c1ccc2ccc3cccc4ccc1c2c34
inactive: Potency [1] | Potency [2] | Potency [4] | Potency [5] | Potency [9] | Potency [7] | Potency [8]

O=[N+]([O-])O.O=[N+]([O-])O.[Cd]
inactive: Potency [1] | Potency [3] | Potency [4] | Potency [9] | Potency [6] | Potency [7] | Potency [8]
